# EWS-Fli block: EWS/Fli-driven NR0B1 reporter inhibitors, primary screen, A673 cells, NR0B1 luciferase, luminescence, MLPCN library; AID 651661, 2012; inhibition, % at 12.6 µM; viability-normalised; actives 0.67% (n = 350,000);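 active means mean inhibition of at least 50% after viability correction, with every replicate also passing that limit; inconclusive means mean reaches 50% but only one of two replicates passes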;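 further: firefly luciferase signal divided by Alamar Blue viability fluorescence both relative to DMSO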
# LGR2 inh: inhibitors of bursicon-induced LGR2 CRE-luciferase signal, primary screen, cell-based, HEK293, CRE-luciferase reporter, bursicon stimulation; Drosophila bursicon receptor LGR2 (rickets); bursicon-stimulated, 4 h; inhibition, % at 9.99 µM; actives 0.35% (n = 380,000);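 active means drop in luminescence signal, shown as inhibition above about 50% in the replicate tests, limit read from the data, passing the limit was not always enough; inconclusive means probably only some replicates passing the limit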;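 further: agonist challenge used bursicon conditioned medium at about half maximal strength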
# TROY signal inh: inhibitors of TROY-driven NF-kB signaling, primary screen, Q293 LMP1-TROYcd cells, NF-kB luciferase, uHTS; Q293 LMP1-TROYcd NF-kB luciferase reporter, 4 h; inhibition, % at 10 µM; actives 0.98% (n = 360,000);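 active means compounds whose plate-normalised and pattern-corrected inhibition of the luciferase reporter signal at the single screening dose is 50% or more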
# EBV LMP1 NFkB: EBV LMP1-driven NF-kappaB luciferase reporter inhibitors, primary screen, cell-based, luminescence, single point | LMP1-induced NF-kappaB luciferase reporter cells | inhibition, % at 12.5 µM | actives 0.69% (n = 350,000); in the data active means inhibition above about 41%; inconclusive means no clear call, values can overlap the other calls
# PAX8 reporter: inhibitors of PAX8-driven TPO luciferase reporter, primary screen, RMG-I cells, single concentration. SteadyGlo, 24 h. AID 652154, 2013. inhibition, % at 12.6 µM. actives 1.2% (n = 360,000);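 active means mean replicate inhibition at least 60% with every replicate also reaching 60%; inconclusive means only one of the two criteria is met; inactive means mean below 60% and not all replicates reaching 60%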;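 further: luciferase light reporting Pax8 driven TPO promoter activity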
# TWEAK-Fn14 inh: inhibitors of TWEAK-Fn14 signaling, primary screen, luciferase reporter cells, uHTS; TWEAK-stimulated Fn14 reporter cells, luciferase luminescence, 8 h; actives 2% (n = 360,000); inhibition, % at 10 µM; in the data active means inhibition above about 50%
# DNA binder FP: DNA binders by acridine orange displacement, dose response, counter-screen for EWS/Fli inhibitor project, biochemical, fluorescence polarization, cherry-pick; salmon sperm DNA acridine orange fluorescence polarization; AID 720586, 2013; shares compounds with EWS-Fli block; AC35, µM (highest dose often 68 µM); actives 2% (n = 640);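 active means fitted curve reaches a 35% signal fall AC35 below twice the sample's top valid tested dose, actives reach about 48 µM in these data; inactive means the rest, including activity in the rising direction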;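 further: lower polarization ratio signals compound binding to DNA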
# Hits are given with their value; 0 = inactive; ? = inconclusive; - = no result shown; ! = not active in a repeat. The list is not random: actives were taken first. Their share in the collection is about 3.2%.
SMILES,EWS-Fli block,LGR2 inh,TROY signal inh,EBV LMP1 NFkB,PAX8 reporter,TWEAK-Fn14 inh,DNA binder FP
C[C@H]1CN([C@@H](C)CO)C(=O)c2cccc(NC(=O)c3ccc(-c4nccs4)cc3)c2O[C@@H]1CN(C)Cc1ccc(C(=O)Nc2ccccc2N)cc1,52,0,-,-,-,-,0
COc1ccc(C=NNc2nc3ccccc3s2)cc1,66,78,57,?,0,78,0
COc1ccc(OC)c(-c2nnc3n2N=C(c2ccc(OC)c(OC4CCCC4)c2)CS3)c1,52,-,0,48,89,0,0
Cc1sc2nc(CN3CCC(C)CC3)nc(Cl)c2c1C,73,-,-,-,0,-,0
CNc1cncc(-c2ccc(O)cc2)n1,0,0,0,-,0,0,-
CCCN1[C@@H]2Cn3c(cccc3=O)[C@H]1[C@@H](C(=O)Nc1ccccc1)[C@@H]2CO,0,0,-,-,0,-,-
COc1ccc(-c2cnc3c(c2)C(=O)N([C@H](C)CO)C[C@H](C)[C@H](CN(C)C(=O)Nc2ccc(F)cc2)O3)cc1,0,0,-,-,0,-,-
C[C@@H]1CN([C@H](C)CO)S(=O)(=O)c2ccc(C#Cc3ccccc3F)cc2O[C@@H]1CN(C)CC1CCOCC1,0,0,-,-,0,-,-
C=CC[n+]1c(-c2ccc(C)cc2)csc1Nc1ccc(NC(C)=O)cc1,62,0,0,0,0,51,0
S=C(NN=Cc1ccccn1)N(Cc1ccccn1)Cc1ccccn1,0,0,0,0,0,0,-
Cc1ccnc(NC(=O)Nc2cccc(F)c2)n1,0,0,0,0,0,0,-
C[C@@H]1CN([C@H](C)CO)C(=O)Cc2cc(N(C)C)ccc2O[C@H]1CN(C)Cc1ccc(C(=O)Nc2ccccc2N)cc1,59,0,-,-,0,-,0
COc1ccc(Nc2oc(COc3ccccc3OC)nc2C#N)cc1,54,-,0,56,0,55,0
O=C(NCc1cccnc1)C1Cc2c(-c3ccc(Cl)cc3)ccnc2O1 (configuration not stated),52,0,0,-,0,0,0
Nc1ccc2oc(-c3cc(Br)ccc3Cl)nc2c1,54,-,0,0,-,0,0
CCCC#Cc1cnc2c(c1)C(=O)N([C@@H](C)CO)C[C@@H](C)[C@H](CN(C)Cc1ccncc1)O2,0,0,-,-,0,-,-
C[C@@H]1CCCCO[C@H](CN(C)Cc2ccc3c(c2)OCO3)[C@@H](C)CN([C@H](C)CO)C(=O)c2cc(NC(=O)Nc3ccc(C(F)(F)F)cc3)ccc2O1,0,0,-,-,0,-,-
CCOc1ccc(-c2noc(CCC(=O)O)n2)cc1,54,0,0,0,0,71,0
CCOc1ccc(N=C2C(=O)Nc3ccc(C)c(Br)c32)cc1,52,0,0,0,0,0,0
COc1ccc(S(=O)(=O)Nc2ccc3c(c2)C(=O)N([C@H](C)CO)C[C@@H](C)[C@@H](CN(C)Cc2ccc(C(=O)Nc4ccccc4N)cc2)O3)cc1,56,0,-,-,-,-,0
CN(C)Cc1c(O)ccc2c1O/C(=C\C=C\c1ccccc1)C2=O,75,0,0,0,77,0,0
COCC(=O)N1C[C@H]2[C@@H](c3ccccc31)[C@H](CO)N2C(=O)C1CCCC1,0,0,-,-,0,-,-
C[C@@H]1CN([C@@H](C)CO)C(=O)Cc2cc(NC(=O)Nc3cccc4ccccc34)ccc2O[C@@H]1CN(C)C(=O)Nc1ccc2c(c1)OCO2,0,0,-,-,0,-,-
C[C@H](NC(=O)[C@H]1N[C@H]2c3ccc(-c4cccnc4)c(=O)n3C[C@H]2[C@@H]1CO)c1ccccc1,0,0,-,-,-,-,-
O=C1CCCC2=C1C(c1ccccn1)Nc1ccc(C(=O)c3ccccc3)cc1N2 (configuration not stated),80,0,0,0,0,0,0
SMILES,EWS-Fli block,LGR2 inh,TROY signal inh,EBV LMP1 NFkB,PAX8 reporter,TWEAK-Fn14 inh,DNA binder FP
Cc1noc(C)c1NC(=O)N(C)C[C@@H]1Oc2c(NC(=O)C3CCOCC3)cccc2C(=O)N([C@H](C)CO)C[C@@H]1C,0,0,-,-,-,-,-
C[C@H](NC(=O)C[C@H]1C[C@H]2c3cc(NC(=O)CN(C)C)ccc3O[C@H]2[C@H](CO)O1)c1ccccc1,0,0,-,-,0,-,-
COc1cc(-c2coc3c(C(=O)NCc4ccc(C(F)(F)F)cc4)cccc23)ccc1O,62,0,0,-,0,0,0
CCN(CC(=O)Nc1ccccc1C(F)(F)F)C(=O)c1cc(S(=O)(=O)N(C)C)ccc1N1CCCC1,0,0,0,0,0,0,-
C/C=C/c1ccc(C2[C@@H]3CN(C(=O)Cc4ccccc4)C[C@H]2N3)cc1 (some centres not stated),55!,0,-,-,0,-,0
COc1cccc(C#Cc2ccc([C@H]3[C@@H](CO)N4C(=O)CN(C(=O)C5CC5)C[C@@H]34)cc2)c1,0,0,-,-,0,-,-
COc1ccc(C(C)(O)c2nc(-c3cccc(F)c3)cs2)cc1 (configuration not stated),53,0,0,-,0,0,0
N#CC1=C(N)C(C#N)(C#N)[C@H](c2cccnc2)[C@H]2CN(C(=O)OCc3ccccc3)CC=C12,0,0,0,0,0,0,-
Cc1[nH][nH]c(=O)c1C(c1c(C)[nH][nH]c1=O)c1cn(Cc2ccc(Cl)c(Cl)c2)c2ccccc12,53,0,0,0,0,0,0
CCS(=O)(=O)Nc1ccc2c(c1)C(=O)N(C)C[C@H](OC)[C@H](C)CN(C(=O)c1ccc3c(c1)OCO3)[C@@H](C)CO2,0,0,-,-,-,-,-
CSc1ccccc1OCc1cc(C(=O)NC2CCOC(C)(C)C2)no1 (configuration not stated),0,0,0,0,0,0,-
CCN(CC)S(=O)(=O)c1cc(NC(=O)CN2C(=O)NC(C)(c3ccccc3)C2=O)ccc1C (configuration not stated),0,0,0,0,0,0,-
C[C@@H]1CN([C@@H](C)CO)C(=O)c2cccc(NS(=O)(=O)c3ccc(Cl)cc3)c2O[C@@H]1CN(C)Cc1ccc(C(=O)Nc2ccccc2N)cc1,53,0,-,-,-,-,0
C[C@@H]1CN([C@H](C)CO)C(=O)c2cc(C#CCN(C)C)cnc2O[C@H]1CN(C)Cc1ccc(-c2ccccc2)cc1,54,0,-,-,-,-,0
C1CCC(c2nn3c(-c4n[nH]c5c4CCC5)nnc3s2)CC1,-,-,0,0,-,0,-
O=C(Nc1ccc(F)cc1)N1CCCCN2[C@H](CO)[C@@H](c3ccc(-c4ccccc4F)cc3)[C@H]2C1,0,-,-,-,0,-,-
CCN(C[C@H]1N[C@@H](CO)[C@H]1c1ccc(C2=CCCC2)cc1)C(=O)c1ccccc1,0,0,-,-,0,-,-
C/C=C/c1ccc([C@H]2[C@@H](CO)N3C(=O)CN(S(=O)(=O)c4cccc(F)c4)C[C@@H]23)cc1,52,0,-,-,-,-,0

# Bioassay records as filed in PubChem.
